Reference: PubChem BioAssay AID1851 (National Center for Advancing Translational Sciences (NCATS), 2009)
Among all 16,000 compounds or so, about 5,100 (32%) were called active. Another 25% or so got no clear call; they are omitted. The list shows a part of the results. A number with no mark means an inactive call. The call rests on the fitted dose curve; in most records, active means well fitted curve in the direction sought with a large enough effect; inconclusive means small, poorly fitted or top-dose-only effect, or effect the other way; inactive means no such curve, though single readings can be large or run the other way.

biological target: Cytochrome P450 3A4 (Homo sapiens) (UniProt P08684); assay: Cytochrome panel assay with activity outcomes; conditions: recombinant CYP, pro-luciferin dealkylation, luminescence, p450-cyp3a4; series mostly up to 57.1 µM
Sequence (P08684 whole entry, looked up): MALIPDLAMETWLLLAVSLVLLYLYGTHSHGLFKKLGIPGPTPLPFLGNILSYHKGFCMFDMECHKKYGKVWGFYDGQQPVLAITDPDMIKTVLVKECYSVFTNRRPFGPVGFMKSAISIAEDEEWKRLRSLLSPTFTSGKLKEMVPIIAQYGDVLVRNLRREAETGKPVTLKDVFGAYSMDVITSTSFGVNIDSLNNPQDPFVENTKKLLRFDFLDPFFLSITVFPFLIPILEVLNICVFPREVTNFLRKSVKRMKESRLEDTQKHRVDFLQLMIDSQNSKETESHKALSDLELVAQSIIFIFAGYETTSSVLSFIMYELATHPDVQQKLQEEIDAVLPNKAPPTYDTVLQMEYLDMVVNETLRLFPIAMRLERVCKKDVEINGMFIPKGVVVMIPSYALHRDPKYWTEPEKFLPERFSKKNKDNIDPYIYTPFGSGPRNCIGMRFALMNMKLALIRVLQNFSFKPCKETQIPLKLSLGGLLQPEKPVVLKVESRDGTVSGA
On the % scale 0 is the no-effect control and ±100 the full control effect.

SMILES | AC50 | activity, negative = inhibition
CC1(C)OC(=O)C(=CNCC(O)c2ccccc2)C(=O)O1 (centres undefined) |  | 20.4% [at 11.4 µM]
CCCNC(=O)OC[C@@H]1O[C@H](CCO/N=C(\C)CCN2CCCc3nc(C)c(C)cc32)C=C[C@@H]1Oc1ccc(OC)cc1 | 3.98 µM (active) | 
CCCCCn1c(SCc2ccncc2)nc2cc(C(=O)NCc3ccco3)ccc2c1=O | 0.794 µM (active) | 
CS(=O)(=O)Nc1cccc(-c2nc(NCc3cccnc3)c3ccccc3n2)c1 | 2 µM (active) | 
CCCCCCCCC(=O)N/N=C/c1ccccn1 | inactive | 
Cc1cccc(CNc2ncnc3ccc(-c4ccc(C(=O)N(C)C)cc4)cc23)c1 | 2 µM (active) | 
N[C@H](CCCP(=O)(O)O)C(=O)O | inactive | 
CCC(C)n1nnc2c(=O)oc3ccccc3c21 (centres undefined) | inactive | 
Cc1noc2ncnc(Oc3ccc4ccccc4c3)c12 | inactive | 
COC(=O)[C@H](Cc1ccccc1)NC(=O)[C@@H](C)CO |  | -44.5% [at 11.4 µM]
CC1CCN(CC[C@H]2CCCN2S(=O)(=O)c2cccc(O)c2)CC1 | inactive | 
O=C(CSc1n[nH]c(-c2ccccc2O)n1)N1CCCc2ccccc21 | 3.16 µM (active) | 
CCCS(=O)(=O)N1CCCC(C(=O)N2CCOCC2)C1 (centres undefined) | inactive | 
COc1ccccc1CN1CCC2(CC1)CCN(S(C)(=O)=O)CC2 | inactive | 
COc1cc([C@H](O)C(=O)O)ccc1O | inactive | 
Cc1ccc(CNC(=O)C2CCC(=O)N2C2CCCCC2)cc1 (centres undefined) | 7.94 µM (active) | 
O=C(Nc1nnc(C2CC2)s1)c1cc(S(=O)(=O)N2CCN(c3ccccc3)CC2)ccc1Cl | 2 µM (active) | 
Cc1ccc(N(C(=O)C(F)(F)F)C(C(=O)NC2CCCCC2)c2cccs2)cc1C (centres undefined) | 6.31 µM (active) | 
CC(=O)OCc1c(C(F)(F)F)nn(C)c1Sc1ccccc1 | inactive | 
COc1cccc(Cn2c(=O)c(-c3cccc(C#N)c3)nc3cnc(OC)nc32)c1 | 3.16 µM (active) | 
CCCC/C=C/C(NC(=O)c1ccccc1)c1ccccc1 (centres undefined) | 15.8 µM (active) | 
CCOc1c2ccc(C(=O)NCc3ccc(OC(F)(F)F)cc3)cc2nn1CC |  | -2.81% [at 2.29 µM]
C[N+](C)(C)CCCCCNCC12CC3CC(CC(C3)C1)C2 | inactive | 
COc1ccc(NC(=O)N2CCCC3(CCN(C(=O)c4ccco4)CC3)C2)cc1 | 15.8 µM (active) | 
c1ccc(CNc2ccnc(-c3cccnc3)n2)cc1 | 0.631 µM (active) | 

SMILES | AC50 | activity, negative = inhibition
Fc1ccccc1OCCCCSc1ncccn1 | inactive | 
Cc1ccc(-n2c(SCC(=O)NCc3ccco3)nc3sc4c(c3c2=O)CC(C)(C)SC4)cc1 | 2 µM (active) | 
Cc1cc(C)n(C(=O)c2cc3ccccc3c(=O)o2)n1 | inactive | 
O=c1cnc2cnc(OCc3ccccc3)nc2n1Cc1ccc(F)cc1 | 5.01 µM (active) | 
C=CCNC(=S)N/N=C/c1ccc(OCc2ccccc2)cc1 | inactive | 
C[n+]1cn(CC(O)COCc2ccccc2)c2ccccc21 (centres undefined) | inactive | 
O=C(CN(c1ccccc1)S(=O)(=O)c1ccccc1[N+](=O)[O-])NN=C1CCCCCCC1 | inactive | 
Cc1noc(C)c1-c1cc(NCc2ccccc2)ncn1 | inactive | 
COc1ccc(-n2cnnc2)cc1 | inactive | 
c1ccc2nc(C3=NCCN3)cnc2c1 | inactive | 
O=C(O)CC1(C(=O)O)CCCCC1 |  | -15.2% [at 11.4 µM]
O=C(c1ccc2c(=O)n(Cc3ccco3)c(=S)[nH]c2c1)N1CCN(c2ccccc2)CC1 | 6.31 µM (active) | 
Cc1ccc(S(=O)(=O)N2CCN(C(=O)C3COc4ccccc4O3)CC2)cc1C (centres undefined) | 11.2 µM (active) | 
O=C(NCc1ccco1)c1ccccc1NS(=O)(=O)c1ccc(Br)s1 |  | -21% [at 2.29 µM]
COc1ccc(C(=O)NNC(=O)Cc2ccc(-c3ccccc3)cc2)cc1OC | 6.31 µM (active) | 
O=C(O)/C=C1\NC(=O)c2ccccc21 | inactive | 
O=C1Oc2ccccc2C2(O)C3CCCCCC3C12 (centres undefined) |  | -27.4% [at 11.4 µM]
COc1cccc(-c2nc(N(C)C)c3ccccc3n2)c1 | 5.01 µM (active) | 
CCOC(=O)c1[nH]c2cc3c(cc2c1NC(=O)CN1CCC2(CC1)OCCO2)OCO3 | inactive | 
O=C(CSc1ncnc2nc[nH]c12)c1ccccc1 |  | -16.5% [at 11.4 µM]
COc1ccc(/C=N/Nc2snc(SC)c2C#N)cc1OC | 8.91 µM (active) | 
Nc1nc(N)nc(CC(=O)O)n1 |  | -10.1% [at 11.4 µM]
CC(C)c1nc2ccccn2c1NC1CCCCC1 | 14.1 µM (active) | 
c1ccc2c(c1)-c1nc3ccccc3cc1[C@H]2N1CCOCC1 | 2.51 µM (active) | 
COc1cccc(Cn2c(=O)cnc3cnc(OC)nc32)c1 | 10 µM (active) | 

SMILES | AC50 | activity, negative = inhibition
CS/C(N)=N/N=C/c1ccc([N+](=O)[O-])cc1 | inactive | 
O=C(O)c1nnsc1-c1ccc(-c2snnc2C(=O)O)cc1 |  | -0.252% [at 11.4 µM]
Cc1nc2cncnc2n(C2CC2)c1=O | 15.8 µM (active) | 
Cc1ccc(-n2nnnc2Sc2nc([N+](=O)[O-])nn2C)cc1C | 15.8 µM (active) | 
O=C(CSc1c[nH]c2ccccc12)N1CCOCC1 | 15.8 µM (active) | 
CS(=O)(=O)Nc1cccc(-c2cncnc2-n2ccnc2)c1 | 7.94 µM (active) | 
CCOc1ccc(NC(=O)c2oc3ccccc3c2NC(=O)CC)cc1 | 15.8 µM (active) | 
COc1ccccc1-c1cncnc1NCCNC(C)=O | 2 µM (active) | 
O=C(CSc1nnc(COc2ccccc2)n1-c1ccccc1)c1ccccc1 | 14.1 µM (active) | 
COC(=O)[C@@H]1[C@@H](O)[C@]2(O)c3ccccc3O[C@]2(c2ccccc2)[C@H]1c1ccccc1 |  | -17.3% [at 11.4 µM]
Cc1ccccc1-c1nc(-n2ccnc2)c2ccccc2n1 | 0.398 µM (active) | 
COC(=O)C(C(=O)OC)C(C[N+](=O)[O-])c1ccc(OC)c(OC)c1 (centres undefined) |  | -7.76% [at 2.29 µM]
CC(=O)ON(C(C)=O)S(=O)(=O)c1ccc(Cl)cc1 | inactive | 
COc1ccc(O[C@H]2C=C[C@@H](c3ccccc3)O[C@H]2COC(=O)CC/C(C)=N\O[C@@H](C)c2cn([C@H]3COC[C@H]3O)nn2)cc1 | 3.98 µM (active) | 
COc1ccc2c(c1)C(c1ccc([N+](=O)[O-])cc1)=NNC(c1ccco1)=N2 | 14.1 µM (active) | 
CC1=C(C(=O)OCc2ccccc2)C(c2ccccc2)NC(=O)N1CCCCCC(=O)O (centres undefined) | inactive | 
O=C(COc1ccc(Br)cc1)Nc1ccc([N+](=O)[O-])cn1 | inactive | 
COc1cccc(C(=O)N2N=C(c3cccc(OC)c3)CC2(O)C(F)(F)F)c1 (centres undefined) | 7.94 µM (active) | 
CN(C)c1ccc(-c2cncnc2NCc2ccccc2)cc1 | 0.0316 µM (active) | 
CN(Cc1ccco1)c1cc(-c2cccnc2)ncn1 | 3.16 µM (active) | 
COC(=O)c1ccc(Cl)c(NC(=O)c2ccc(-c3ccccc3)cc2)c1 |  | 0.213% [at 2.29 µM]
Cc1cc(Cl)ccc1OC(C)C(=O)Nc1ccc(S(=O)(=O)Nc2cnc3ccccc3n2)cc1 (centres undefined) |  | -1.77% [at 2.29 µM]
O=C(Nc1ccccc1)N1CC2(CCN(C(=O)c3ccco3)CC2)C1 | inactive | 
COc1cccc(/C(O)=C2/C(=O)C(=O)N(Cc3cccnc3)C2c2ccco2)c1 (centres undefined) | 14.1 µM (active) | 
O=C(c1ccncc1)N1CCC[C@@]2(CCN(Cc3ccccc3)C2)C1 | 15.8 µM (active) | 

SMILES | AC50 | activity, negative = inhibition
c1ccc(-c2nc(NCCCn3ccnc3)c3oc4ccccc4c3n2)cc1 | 1 µM (active) | 
Cc1ccc(S(=O)(=O)Nc2cc(=O)[nH]c3c2CCC3)cc1 | 3.16 µM (active) | 
NC(N)=Nc1nc(CCN2C(=O)c3ccccc3C2=O)cs1 | inactive | 
C[C@@H](N1CCOCC1)[C@@](O)(c1ccccc1)c1ccccn1 |  | -13% [at 11.4 µM]
O=C(c1cnccn1)N1CCC[C@@]2(CCN(c3cccc(-c4ccccc4)c3)C2)C1 | 3.98 µM (active) | 
Cc1cccc2cc(=O)[nH]c(C)c12 | inactive | 
O=C(CN1C(=O)C2C3C=CC(C3)C2C1=O)Nc1ccc(C(=O)O)cc1 (centres undefined) | inactive | 
COc1cccc(-c2cc(NCc3ccc(OC)cc3OC)ncn2)c1 | 2.51 µM (active) | 
Cc1ccc(OCC(=O)NNC(=O)CCC(=O)Nc2ccc(C)cc2C)cc1 | inactive | 
CCOC(=O)CCCN |  | -12.7% [at 11.4 µM]
CC(=O)COc1ccc2c(C)c(C)c(=O)oc2c1 |  | -1.64% [at 2.29 µM]
Cc1nc(Oc2ccc(Cl)cc2)c2oc3ccccc3c2n1 |  | 5.99% [at 2.29 µM]
CC1(C)CC(O)CC(C)(C)N1CC(O)COCCOc1ccc(Br)cc1 (centres undefined) | inactive | 
CC(=O)NCCNc1cc(-c2ccccc2C(F)(F)F)ncn1 | inactive | 
CCCCN(C)CCCNC(=O)CCn1nc(-c2ccccc2)ccc1=O | inactive | 
NCc1ccccc1CC(=O)N[C@@H]1C(=O)N2C(C(=O)O)=C(CSc3nnnn3CC(=O)O)CS[C@@H]12 | inactive | 
CC[N+](CC)(CC)CC | inactive | 
O=C1C[C@@H](O)[C@@H](O)[C@@H]2[C@H]3C(=O)N(c4ccc(F)cc4F)C(=O)[C@@H]3CC[C@@H]12 |  | -8.71% [at 11.4 µM]
CCn1c(SCc2cccc(C)c2)nnc1-c1ccc(C)cc1 | 8.91 µM (active) | 
Cn1cccc1C(=O)N1CCC2(CC1)CN(Cc1ccc(C#N)cc1)C2 | inactive | 
CCOc1ccc(NC(=O)c2nnn(CC(=O)Nc3ccccc3OC)c2N)cc1 | inactive | 
COCCn1c(=O)c(-c2cc(F)cc(F)c2)nc2cnc(N3CCOCC3)nc21 | inactive | 
CCCc1ccc(Oc2cc(C)nc(N3CCOCC3)n2)cc1 |  | 28.4% [at 0.457 µM]
CCCn1nc2cc(C(=O)NCCCCc3ccccc3)ccc2c1OCC | 15.8 µM (active) | 
